These results are taken from PubChem BioAssay (NCATS).

Assay [1] in a line: NFAT Signaling Pathway (AID 444; active = well fitted curve in either direction with a large enough effect, not every such curve was filed as active;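 note: carbachol stimulus at about its EC50 of 1 µM final; % is set by controls: 0 for no effect and ±100 for the full control effect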). The settings on record: Jurkat NFAT-bla M1, carbachol, beta-lactamase ratio, 5 h; at 17.2 µM (top of the series). A digest of the protocol: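 Jurkat cells with NFAT-driven β-lactamase reporter and co-expressed M1 receptor, stimulated with carbachol (final 1 uM, ~EC50), compound titration, 5 h at 37 °C. CCF4 loaded 1 h at RT; 460/530 nm ratio gave %activity and AC50.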

Assay [2] in a line: Cell Viability - Renal Proximal Tubule (AID 545).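 Note: 0% = DMSO only and -100% = 100 µM tamoxifen; nearly all actives have a fitted effect of over 40% in size.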 The note with it: renal proximal tubule cells viability, at 91.7 µM (top of the series). The procedure, abridged: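 In this qHTS format, normal rat kidney-derived proximal tubule cells in complete culture medium receive compound titrations, then sit 40 hours at 37 °C before luciferase-based ATP quantitation; potency is reported as AC50 from concentration-response curves.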

Assay [3] is described as follows: qHTS assay for small molecule activators of the p53 signaling pathway (AID 651743; active = well fitted activation curve with a large enough effect in the signal ratio, not every such curve was filed as active; the % refers to the signal ratio; note: potency is the fitted concentration of half-maximal effect; for activation: % of control where 0% means no effect). The settings on record: HCT-116 p53RE-bla, beta-lactamase FRET ratio, 16 h; activation: active compounds read high. A digest of the protocol:
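p53RE-bla HCT-116 cells carrying a beta-lactamase reporter under p53 response elements were exposed to compounds for 16 hours at 37 C. Reporter activity read as fluorescence after 2 hours at room temperature with LiveBLAzer B/G FRET substrate.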
On the technique in general: In qHTS, concentration-response curves come from the screen itself.

Assay [4] has as its target Peroxisome proliferator-activated receptor alpha (Homo sapiens) (UniProt Q07869). The assay is described as follows: qHTS assay for small molecule agonists of the peroxisome proliferator-activated receptor alpha (PPARalpha) signaling pathway (AID 651778). Note: % of control where 0% means no effect. The note with it: PathHunter PPARalpha complementation, chemiluminescence, 6 h; active compounds read high. The procedure, abridged:
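Enzyme-fragment complementation assay in which ligand-bound PPARalpha translocates and forms an active enzyme that generates chemiluminescence. Cells were plated overnight, exposed to compound for 6 hr at 37 C, and then given detection reagent for 60 min at room temperature.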

Assay [5] is described as follows: S16 Schwann cell PMP22 intronic element beta-lactamase assay (AID 624044; calls by dose curve;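 note: 0% = DMSO and -100% = potassium clavulanate positive control; nearly all actives have a fitted effect of over 15% in size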). The settings on record: S16 rat Schwann cells, PMP22 element beta-lactamase FRET, 24 h; ratio activity, negative = inhibition: at 38.3 µM (top of the series) unless noted. A digest of the protocol: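 Rat S16 Schwann cells with beta-Lac driven by a PMP22 intronic element, compound-treated 24 h at 37 °C. LiveBLAzer FRET B/G read: 460 nm normalized to potassium clavulanate vs DMSO; 535 nm FRET as viability; concentration-effect curves classified.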

A further assay has as its system CP260. The assay is described as follows: qHTS profiling for inhibitors of Plasmodium falciparum proliferation (AID 504749).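 For activity, negative = inhibition: 0% = DMSO vehicle and full inhibition = artemisinin control.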 Note: nearly all actives have a fitted effect of over 60% in size. Note: potency is the fitted concentration of half-maximal effect. The settings on record: P. falciparum in erythrocytes, SYBR Green DNA, 72 h; series mostly up to 28.7 µM. A digest of the protocol: (§1)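 P. falciparum-infected erythrocytes (0.3% parasitemia, 2.5% hematocrit) incubated with compound 72 h at 37 C, 5% CO2. Parasite DNA detected by SYBR Green after lysis, overnight at room temperature; normalised to 0.29 uM artemisinin and DMSO.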

The subject of the next assay is CP265. Described as above. The note with it: P. falciparum in erythrocytes, SYBR Green DNA, 72 h; series mostly up to 12.8 µM. The procedure, abridged: as §1
In a further assay the test system is CP291. Described as above. The note with it: P. falciparum in erythrocytes, SYBR Green DNA, 72 h; series mostly up to 28.7 µM. A digest of the protocol: as §1
A further assay has as its system CP297. The assay is described as above. The settings on record: P. falciparum in erythrocytes, SYBR Green DNA, 72 h; series mostly up to 28.7 µM. The procedure, abridged:
as §1

For another assay, the system named is CP325. The assay is described as above. The settings on record: P. falciparum in erythrocytes, SYBR Green DNA, 72 h; series mostly up to 28.7 µM. A digest of the protocol: as §1
For another assay, the system named is CP329. The description is as above. The note with it: P. falciparum in erythrocytes, SYBR Green DNA, 72 h; series mostly up to 28.7 µM. The procedure, abridged:
as §1

Another assay concerns CP335. The assay is described as above. The note with it: P. falciparum in erythrocytes, SYBR Green DNA, 72 h; series mostly up to 12.8 µM. A digest of the protocol: as §1
The subject of a further assay is FAB9. The description is as above. The note with it: P. falciparum in erythrocytes, SYBR Green DNA, 72 h; series mostly up to 28.7 µM. The procedure, abridged:
as §1

Another assay concerns JCK. The description is as above. The settings on record: P. falciparum in erythrocytes, SYBR Green DNA, 72 h; series mostly up to 28.7 µM. The procedure, abridged:
as §1

Another assay deals with PC15. Described as above. The settings on record: P. falciparum in erythrocytes, SYBR Green DNA, 72 h; series mostly up to 28.7 µM. The procedure, abridged:
as §1

The next assay has as its system PC26. The assay is described as above. The settings on record: P. falciparum in erythrocytes, SYBR Green DNA, 72 h; series mostly up to 28.7 µM. A digest of the protocol: as §1
The test system of another assay is SC27B. The description is as above. The settings on record: P. falciparum in erythrocytes, SYBR Green DNA, 72 h; series mostly up to 28.7 µM. A digest of the protocol:
as §1

The subject of another assay is TAB113. Described as above. The note with it: P. falciparum in erythrocytes, SYBR Green DNA, 72 h; series mostly up to 28.7 µM. The procedure, abridged:
as §1

The test system of the next assay is W2. The assay is described as above. The note with it: P. falciparum in erythrocytes, SYBR Green DNA, 72 h; series mostly up to 12.8 µM. A digest of the protocol:
as §1

Another assay deals with ICS. Described as above. The note with it: P. falciparum in erythrocytes, SYBR Green DNA, 72 h; series mostly up to 28.7 µM. The procedure, abridged: as §1
Where [6] appears, read: primary cells of rat origin unless noted.

A number with no mark means an inactive call. Results filed as inconclusive are left out. Calls of active or inactive are those of the source. Unless noted, calls come from the whole dose curve; as a rule, active = well fitted curve in the direction sought with a large enough effect; inconclusive = small, poorly fitted or top-dose-only effect, or another doubt; inactive = no such curve, though single readings can be large; an effect the other way counts as inactive or inconclusive.

Peroxisome proliferator-activated receptor alpha (Homo sapiens), sequence (Q07869 whole entry, looked up, the tested form may be a part): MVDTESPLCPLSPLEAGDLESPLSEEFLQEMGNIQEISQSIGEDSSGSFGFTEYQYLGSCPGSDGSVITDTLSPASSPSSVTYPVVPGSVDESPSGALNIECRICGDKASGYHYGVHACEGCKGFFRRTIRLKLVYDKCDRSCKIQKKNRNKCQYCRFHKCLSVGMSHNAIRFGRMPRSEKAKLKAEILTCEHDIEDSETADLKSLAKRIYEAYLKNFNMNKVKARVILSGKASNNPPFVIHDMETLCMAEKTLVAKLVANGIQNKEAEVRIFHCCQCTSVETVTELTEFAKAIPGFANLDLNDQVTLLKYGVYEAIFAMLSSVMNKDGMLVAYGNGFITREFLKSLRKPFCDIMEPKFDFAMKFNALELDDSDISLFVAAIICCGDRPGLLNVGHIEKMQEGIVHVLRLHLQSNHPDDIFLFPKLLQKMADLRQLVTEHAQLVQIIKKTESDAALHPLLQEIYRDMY

For `CN1[C@@H]2CC[C@H]1CC(O)C2` (some centres undefined), the activity change, negative = inhibition in [1] is -15.4%.

As to `C/C=C/c1ccc2c(c1)OCO2`, the activity change, negative = cytotoxicity in assay [2] (setting [6]) was -9.95% [at 91.7 µM]. Moreover, the activation in assay [3] was -2.48%. The max response in assay [4] is -6.18%.

For `CC([C@H](O)c1ccccc1)N(C)C` (some centres undefined), the Potency entry (in assay [5]; with CP260; in the assay on CP265; with CP291; in the assay on CP297; with CP325) was “inactive” in each case. In addition, the Potency entry in the assay with CP329, in the assay on CP335, with FAB9, in the assay on JCK, with PC15 and in the assay with PC26 was “inactive” throughout. Besides, the Potency entry with SC27B and in the assay with TAB113 was “inactive” each time. The Potency in the assay with W2 is 6.75 µM (active).

Take `O=C(O)COc1ccc(Cl)cc1Cl`: the activity change, negative = cytotoxicity was -12.8% in assay [2] and -15.7% in assay [2] (primary cells of rat origin). In assay [3], the activation was -2.21% [middle of 4 runs]. Moreover, the max response in assay [4] is 0.368% [middle of 4 runs].

With `ClC1=C(Cl)C2(Cl)C3C4CC(C5OC45)C3C1(Cl)C2(Cl)Cl` (centres undefined), the activity change, negative = cytotoxicity in [2] (setting [6]) is -5.71% [at 91.7 µM]. Moreover, the Potency entry (in assay [5]; in the assay with CP325; in the assay on CP329; with FAB9; in the assay on JCK; with PC15) was “inactive” each time. Further, the Potency entry in the assay on PC26 and with SC27B was “inactive” in each case. Further, the max response in [4] is 9.76%.

Consider `COc1cc2c(cc1O)C[C@H]1c3c(cc(O)c(OC)c3-2)CCN1C`, for which the activity change, negative = inhibition in assay [1] is -8.08%.

`O=C1C(Cl)=C(Cl)C(=O)C(Cl)=C1Cl`: the activity change, negative = cytotoxicity in assay [2] (setting [6]) is -104% (active). Also, in assay [3], the Potency was 25.1 µM (active). Further, the max response in assay [4] was -6.11%.

For `C[C@@]12CC[C@H](O)C[C@@H]1CC[C@H]1[C@H]2CC[C@@]2(C)[C@@H](C3=CC(=O)OC3)CC[C@]12O`, in [1], the activity change, negative = inhibition is -74.9% (active).

As for `COc1cc2c(cc1OC)[C@@]13CCN4CC5=CCOC6CC(=O)N2C1[C@H]6[C@@H]5C[C@@H]43` (some centres undefined), the Potency result (in assay [5]; in the assay on CP260; in the assay on CP265; with CP291; in the assay with CP297; with CP325) was “inactive” in each case. The Potency result in the assay on CP329, with CP335, in the assay with FAB9, in the assay on ICS, in the assay with JCK and in the assay with PC15 was “inactive” each time. For the same molecule, the Potency entry in the assay with PC26, in the assay on SC27B, in the assay with TAB113 and in the assay on W2 was “inactive” throughout.

On to `C[C@@H]1O[C@H](O[C@H]2C[C@@H](O)[C@@]3(CO)[C@H]4[C@@H](O)C[C@]5(C)[C@@H](C6=CC(=O)OC6)CC[C@]5(O)[C@H]4CC[C@]3(O)C2)[C@@H](O)[C@H](O)[C@@H]1O`, for which the activity change, negative = inhibition in assay [1] was -76.3% (active).

As to `O=c1ccc2cc(O[C@H]3O[C@@H](CO)[C@@H](O)[C@@H](O)[C@@H]3O)c(O)cc2o1`, the Potency entry in the assay with CP260, with CP265, in the assay with CP291, in the assay on CP297, in the assay with CP325 and with CP329 was “inactive” each time. The Potency result with CP335, in the assay with FAB9, in the assay with ICS, in the assay on JCK, with PC15 and in the assay on PC26 was “inactive” in each case. For the same molecule, the Potency entry with SC27B, in the assay on TAB113 and in the assay with W2 was “inactive” in each case.

`CCC(C)C1O[C@]2(C=CC1C)CC1CC(C/C=C(\C)[C@H](OC3CC(OC)C(O[C@H]4CC(OC)[C@@H](O)C(C)O4)C(C)O3)[C@@H](C)/C=C/C=C3\COC4C(O)C(C)=C[C@H](C(=O)O1)[C@@]34O)O2` (some centres undefined): the Potency entry in assay [5] was “inactive”. Also, the Potency was 8.91 µM (active) with CP265; 10.7 µM (active) in the assay with CP291; 13.5 µM (active) in the assay on CP297; 9.53 µM (active) with CP329; 6.75 µM (active) with CP335; 7.08 µM (active) in the assay on ICS. The Potency with PC26 is 7.57 µM (active); in the assay on SC27B, 11.2 µM (active); in the assay with W2, 4.78 µM (active).

With `C#CCOS(=O)OC1CCCCC1Oc1ccc(C(C)(C)C)cc1` (centres undefined), the Potency in assay [3] was 5.62 µM (active). In [4], the max response is -1.77%.

`CC(C)Nc1nc(Cl)nc(NC(C)C)n1`: in assay [3], the activation is -2.19%. The max response in [4] is -0.58%.
